SMILES strings stand for the structures. About 83,000 compounds went through this panel and 20% of them were active in at least one assay; those are over-represented in the sample as a whole.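 Values shown are percent growth following 48 h exposure of cells in 96-well plates to a single concentration of compound; below 10 was considered active.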 A number with no mark means an inactive call. Calls of active or inactive are those of the source.

Consider 40 compounds from PubChem BioAssay (NCI).

The subject of the test is BT-549 breast. Put plainly: NCI-60 one-dose screen, 48 h (100 = growth as untreated, 0 = no growth, -100 = all killed). Particulars: 10 µM unless noted. Here is the method: Growth inhibition of the BT-549 human tumor cell line is measured as a screen for anti-cancer activity. Cells are grown in 96 well plates and exposed to the test compound for 48 hours. Compounds are tested at a single concentration, which is 10^-5 M for most compounds. The reported endpoint is percent growth (GI% or GIPRCNT), where numbers from 0 - 100% represent growth inhibition, and numbers from -100% - 0 represent cell death. For example, a value of 40 represents 60% growth inhibition. A value of 0 means no net growth occurred over the course of the experiment. A value of -40 indicates 40% of cells at the beginning of the experiment died by the end of the experiment. A value of -100 means all cells are dead at the end of the experiment.
NCI-60 Human Tumor Cell Lines Screen was performed using the standard one-dose NCI protocol, which is described in more detail at https://dtp.cancer.gov/discovery_development/nci-60/default.htm.
Compounds with GIPRCNT values below 10 were considered active. Activity score was based on GIPRCNT using the following formula: […]
Score is 0 for GIPRCNT values of 100 or above, 50 for GIPRCNT values of 0, and 100 for GIPRCNT values of -100.
`Cn1cc(-c2nc(-c3c[nH]c4ccccc34)cs2)c2cccnc21`: the growth is 7.05% (active).
As for `C/C(Cc1ccc(Cl)cc1)=C(\c1ccc(OCCN2CCCCCC2)cc1)c1ccc(OC(=O)Cc2ccccc2)cc1`, the growth was 89.3%.
Consider `c1c2c(cc3c1OCO3)Cc1cc3c(cc1Cc1cc4c(cc1C2)OCO4)OCO3`, for which the growth was 113%.
The figure for `Nc1nc2c(c3ncccc13)C(c1cccc(Br)c1)Cc1ncccc1-2` (stereo not given) is 24.8%; for `CC/C=C\C[C@H](F)C/C=C1/C(=O)C=C[C@@H]1C/C=C\CCCC(=O)O` it is 68.8%.
The result for `C=C1C(=O)O[C@H]2[C@H]1CC/C(Cn1cc(Cc3c[nH]c4ccccc34)nn1)=C\CC[C@@]1(C)O[C@@H]21` reads 44.2%; that for `COc1cc(NCCCCN=C(N)NC(N)=NC(C)C)c2ncccc2c1`, 54.8%; that for `COc1cnc2c(c1)C(=O)c1c-2n(CCCN2CCCC2)c(=O)c2cc([N+](=O)[O-])ccc12`, 18.2%.
The result for `O=C(CNC1C2CC3CC(C2)CC1C3)Sc1nnc2sc3ccccc3n12` (stereo not given) reads 98%; that for `COc1c(Cl)cc(Cl)cc1Cl`, 120%; that for `Fc1ccc(Cc2ccc(F)cc2)cc1`, 128%.
With `CC(C)C1=C[C@@]23CC[C@@H]4[C@](C)(CCC[C@@]4(C)C(=O)OCC#CCN4CCCC4)[C@H]2C[C@@H]1[C@H]1C(=O)OC(=O)[C@H]13`, the growth was 87.7%.
The result for `CC(=O)/C(=C/c1cccc(Cl)c1)C(=O)c1ccccc1` reads 72.6%; that for `C#Cc1nc2ccccc2c(=O)[nH]1`, -61.2% (active); that for `CCN(CC)CCCNc1cc(OC)cc2nc3cc(Cl)ccc3nc12`, 2.46% (active).
Turning to `COc1cc(C2CC(=O)Nc3c2cnn3Cc2ccco2)cc2c1OCCO2` (stereo not given), the growth is 87.7%.
Regarding `CC[C@H](CO)Nc1nc(NCc2ccccc2)n2ncc(C(C)C)c2n1`, the growth is -28.1% (active).
The result for `O=C(O)c1cn(C2CC2)c2cc(N3CCN(Cc4nc5c(cnn5-c5ccc([N+](=O)[O-])cc5)c(=O)[nH]4)CC3)c(F)cc2c1=O` reads 96.1%; that for `COc1cc(-c2c3c(nc4c2c(C)nn4-c2ccccc2)-c2ccccc2C(=O)C3=O)cc(OC)c1OC`, 68.4%; that for `COc1cc(NCCCCCN=C(N)NC(N)=NC(C)C)c2ncccc2c1`, -0.951% (active).
The result for `COc1ccc(N(Cc2cc(OC)c(OC)c(OC)c2)C2OC(=O)c3ccccc32)cc1` (stereo not given) reads 66.1%; that for `CNC(=S)N/N=C/CSC/C=N/NC(=S)NC`, 96.8%.
The figure for `Clc1ccc(-c2nnc(COc3ccccc3Cl)o2)cc1` is 89.4%.
With `CC1CN(C(C)C)C(=S)N(c2ccccc2)C1=O` (stereo not given), the growth is 101%.
The figure for `Nc1ccc(Nc2nccc(-c3ccc4ccccc4c3)n2)cc1` is 57.7%; for `COc1cc(OC)c(/C=C/S(=O)(=O)Cc2ccc(OC)c(N)n2)c(OC)c1` it is 8.17% (active).
The result for `O=[N+]([O-])c1cccc(-c2nc3sccn3c2-c2ccnc(NCCCNS(=O)(=O)c3ccc(Br)cc3)n2)c1` reads 38%; that for `CCCCCCCCCCCCS(=O)CC(C)O` (stereo not given), 109%.
The figure for `CCOC(=O)N1CCN(c2nc(Nc3cc(C)[nH]n3)c3ccccc3n2)CC1` is 56.8%; for `CC(C)n1cc2c(N)ncnc2n1` it is 101%; for `CNC(=O)c1cc(Oc2ccc3nc(NC(=O)Nc4ccc(CN5CCOCC5)c(C(F)(F)F)c4)sc3c2)ccn1` it is 12.2%.
`COc1cc(/C=N\NC(=O)CN2CCN(c3cc4c(cc3F)c(=O)c(C(=O)N/N=C/c3ccc(O)c(OC)c3)cn4C3CC3)CC2)ccc1O`: the growth was 56%.
The result for `COc1ccc2nc3cc(Cl)ccc3c(N3CCN(c4ccnc(N5CCOCC5)n4)CC3)c2c1` reads 93.1%; that for `CCN(CC)CCC(=O)c1ccc(OC)c2ccccc12`, 79.6%.
The result for `O=C1C(=O)N(CCCCn2cc(CO)nn2)c2ccccc21` reads 115%; that for `O=C([C@@H](COCc1ccccc1)N1C(=O)[C@@H](N2C(=O)OC[C@@H]2c2ccccc2)[C@H]1/C=C/c1ccccc1)N1CCC(CCN2CCCCC2)CC1`, 90%.
The figure for `Oc1ccccc1/C=N/Nc1ccc2ccccc2n1` is 66.8%.
For `C/C(=C(/c1ccc(O)cc1)c1ccc(Cl)cc1)c1ccccc1`, the growth was -78.9% (active).
The figure for `Nc1ccc2c(c1)C(=O)NC2=O` is 117%.
The result for `O=C1NC(=O)C(CC(=O)n2c(-c3ccccc3)nc3ccccc32)C(=O)N1` reads 101%.
